Compound activity (PubChem)
This is a sample that favours compounds with a hit; in the whole collection about 9.4% have one here.
FLuc counter: firefly luciferase modulation, counter-screen for miR-21 project; purified FLuc, Km substrates, luminescence inhibition; 360,000 compounds, 6.9% hits; Potency, µM (top dose mostly 57.5 µM), inactives show top-dose activity change, negative = inhibition, actives largely listed as inhibitors;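 note: plate controls were vehicle for no effect and reference inhibitor for full effect; nearly all actives have a fitted effect of over 55% in size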
Target sequence (P08659 whole entry, looked up): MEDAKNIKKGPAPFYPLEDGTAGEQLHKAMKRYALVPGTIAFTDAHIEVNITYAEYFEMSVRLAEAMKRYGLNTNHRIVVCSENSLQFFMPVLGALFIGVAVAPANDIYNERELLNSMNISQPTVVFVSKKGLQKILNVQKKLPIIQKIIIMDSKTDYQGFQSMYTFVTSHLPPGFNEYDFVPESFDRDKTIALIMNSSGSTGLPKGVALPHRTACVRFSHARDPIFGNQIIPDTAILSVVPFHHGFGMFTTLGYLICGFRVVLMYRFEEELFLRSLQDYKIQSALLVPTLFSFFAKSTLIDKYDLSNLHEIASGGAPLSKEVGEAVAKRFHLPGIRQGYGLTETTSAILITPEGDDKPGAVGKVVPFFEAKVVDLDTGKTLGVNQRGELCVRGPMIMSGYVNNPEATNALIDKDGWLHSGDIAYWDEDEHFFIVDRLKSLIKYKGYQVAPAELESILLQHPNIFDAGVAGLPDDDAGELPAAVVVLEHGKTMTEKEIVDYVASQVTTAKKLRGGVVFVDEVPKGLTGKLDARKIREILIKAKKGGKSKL
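Biochemical qHTS of compounds, final roughly 60 µM downward over six points, against 10 nM purified firefly luciferase using Km concentrations of substrates (10 uM D-luciferin, 10 uM ATP) in Tris acetate pH 7.5 buffer; luminescence output.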
NPC1 prom act: NPC1 promoter activation; Potency, µM (doses to about 9.22 µM), for inactives: at the highest dose activation, hits mostly activators; 320,000 compounds, 2.4% hits; Huh7 NPC1 promoter luciferase reporter, 24 h; note: % of control where 0% means no effect; nearly all actives have a fitted effect of over 60% in size
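Compounds in DMSO were transferred onto Huh7 NPC1-luciferase reporter cells pre-incubated 2 h; after 24 h at 37 °C, Amplite reagent was dispensed and luminescence recorded 10 min later.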
ELG1 repair inh: ELG1-dependent DNA repair inhibition | HEK293T ELG1-luciferase reporter, luminescence, 16 h; DNA damage induced by 5-fluorouridine | 330,000 compounds, 2.3% hits | Potency, µM (titrated, usually from 46.1 µM), inactives show top-dose activity change, negative = inhibition, usual class: inhibitors; note: % is set by controls: 0 for no effect and ±100 for the full control effect; nearly all actives have a fitted effect of over 55% in size
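5-Fluorouridine DNA damage + compound/DMSO, 2,000 cells/well, 16 h, 37 °C/5% CO2. ONE-Glo, 30 min RT, luminescence. Readout = decrease in reporter signal.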
SMN2 splice enh: increases expression of the SMN2 splice variant; Potency, µM (highest dose often 46.1 µM), for the others: at the top dose activity change, positive = activation, usual class: activators; HEK293 SMN2-luciferase splicing reporter, luminescence, 30-36 h; 210,000 compounds, 2.8% hits; note: % of control where 0% means no effect; nearly all actives have a fitted effect of over 55% in size
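HEK293 cells carry an SMN2 minigene-luciferase reporter in which exon 7 inclusion puts luciferase in frame. Cells were seeded at 2000 cells/well, attached for 10-12 hours, then exposed to compounds for 30-36 hours at 37C before ONE-Glo luminescence.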
ELG1 genotox: induces genotoxicity in HEK293T cells with luciferase-tagged ELG1; 330,000 compounds, 1.3% hits; HEK293T ELG1-luciferase reporter, luminescence, 16 h; Potency, µM (top dose mostly 46 µM), for the others: at the top dose activity change, positive = activation, usual class: activators; note: % of control where 0% means no effect; nearly all actives have a fitted effect of over 60% in size
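Quantitative HTS format in 1536-well plates. HEK293T ELG1-luciferase reporter cells receive test compound and are incubated 16 hr at 37 °C, 5% CO2; ONE-Glo added, 30 min room temperature, then luminescence read.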
Rab9 prom act: Rab9 promoter activation. Huh7 Rab9 promoter-luciferase reporter, luminescence, 24 h. Potency, µM (doses to about 9.22 µM), for inactives: top-dose activation, negative = inhibition, usual class: activators. 320,000 compounds, 2.8% hits. AID 485297; note: % of control where 0% means no effect; nearly all actives have a fitted effect of over 60% in size
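Using Huh7 cells stably transfected with Rab9 promoter–luciferase, compounds were incubated 24 h at 37 °C, 5% CO2; luciferase luminescence was read 10 min after reagent addition.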
Numbers without * were called inactive; ? = inconclusive; . = no result shown. Calls come from the whole dose curve; as a rule, active = well fitted curve in the direction sought with a large enough effect; inconclusive = small, poorly fitted or top-dose-only effect, or another doubt; inactive = no such curve, though single readings can be large; an effect the other way counts as inactive or inconclusive. Potency is the fitted concentration of half-maximal effect.

SMILES	FLuc counter	NPC1 prom act	ELG1 repair inh	SMN2 splice enh	ELG1 genotox	Rab9 prom act
CCOC(=O)C1CCN(C(=O)c2sc3nc(C)nc(N4CCC(C)CC4)c3c2C)CC1	-3%	-5%	23µM*	-10%	-2%	-1%
CC1CC(C)CN(CCCNC(=O)COc2cc(=O)n(C)c3ccccc23)C1 (centres undefined)	-1%	0%	?	20%	15%	0%
CCOc1cccc(CC(=O)N2CCc3c([nH]c4ccccc34)C2c2ccc(C)cc2)c1OCC (centres undefined)	4%	.	.	.	.	.
COc1ccc(-c2nc(C(=O)O)cs2)cc1OC	?	12%	?	-10%	7%	15%
COCCSc1ncnc2c1oc1nc3c(cc12)COC(C)(C)C3	-20%	?	?	.	12%	17%
COCOc1cc(OC)ccc1C(=O)/C=C/c1ccc2c(c1)OCO2	.	.	.	12%	.	.
O=C(CSc1oc(-c2ccccc2)nc1S(=O)(=O)c1ccc(Br)cc1)c1ccccc1	3%	.	.	-3%	.	.
CC(/C=N/n1c(-c2ccc(C)cc2)n[nH]c1=S)=C\c1ccco1	1%	0%	3%	13%	5%	-3%
CCC(=O)NC(=S)Nc1ccc(-c2nc3ccc(C)cc3s2)cc1	17µM*	0.79µM*	?	.	?	0.45µM*
COc1cccc(-c2nc3sc4c(c3c(=O)[nH]2)CCCCC4)c1	0.15µM*	?	?	0.89µM*	?	?
Cc1ccnc(NC(=O)COc2ccc(Cl)cc2)n1	24µM*	19%	?	.	?	21%
CC(C)c1ccc(NC(=O)CSc2nc3ncccc3[nH]2)cc1	-18%	9%	8%	.	3%	16%
COc1ccc(-c2cn3ccccc3n2)cc1OC	3.4µM*	3.2µM*	?	18µM*	?	3.2µM*
O=C(NCc1ccco1)c1cc(-c2ccccc2)c(N2CCOCC2)s1	-1%	0%	21µM*	-4%	-4%	20%
O=C(NCCSc1ccccc1)c1ccc(Br)cc1	1.3µM*	0.79µM*	?	6.3µM*	3.3µM*	0.56µM*
Cc1ccc(NC(=O)Cn2nnc3ccccc32)cc1	17µM*	?	?	.	?	3.5µM*
CSc1ccc(CCNC(=O)C2CCCN(c3ncnc4c3nc3n4CCCCC3)C2)cc1 (centres undefined)	-4%	-2%	8.2µM*	.	-14%	0%
O=C(Oc1c(CN2CCOCC2)cc(Cl)c2cccnc12)c1ccccc1Cl	-3%	-7%	12µM*	-74%	-7%	-41%
Cc1ccc(-n2[nH]c(C)c(/C=N/NC(=O)c3ccc(O)cc3O)c2=O)cc1	0.43µM*	23%	-1%	.	?	4%
Cc1cccc(C)c1OCc1cc(C(=O)N2CCC(c3ccncc3)CC2)no1	13µM*	6%	?	.	10%	1%
COC(=O)c1ccccc1NC(=O)c1noc2c1CSc1ccccc1-2	-12%	.	.	.	.	.
CN(CC(=O)Nc1ccc(F)cc1)C(=O)c1cc2c(s1)CCCCC2	0%	1%	-1%	.	12%	-6%
COc1ccc(N2C(=O)c3ccccc3NC2c2ccc(OC)c(CSc3ccccn3)c2)cc1 (centres undefined)	?	?	0%	?	?	25%
CCOC(=O)Cc1csc(NC(=O)Nc2cccs2)n1	21µM*	?	2%	.	7%	24%
CCC(=O)Nc1ccc(NC(=O)/C=C/c2ccc(Cl)cc2)cc1	-5%	4%	?	.	0%	1%
SMILES	FLuc counter	NPC1 prom act	ELG1 repair inh	SMN2 splice enh	ELG1 genotox	Rab9 prom act
CS(=O)(=O)c1ccc(C(=O)Nc2cc(-c3ccccc3)nn2-c2ccccc2)cc1	-19%	7%	-19%	.	-4%	2%
CS(=O)(=O)c1cccc(C(=O)OCC(=O)Nc2ccc3c(c2)OCO3)c1	-4%	-3%	7%	.	1%	3%
CCOC(=O)c1c(NC(=O)Nc2ccc(F)cc2)sc(C(=O)N(C)C)c1C	-6%	.	.	-3%	.	.
CCC(=O)N1CCN(c2ccc(NC(=O)COc3ccccc3[N+](=O)[O-])cc2)CC1	2%	-8%	23µM*	-57%	-12%	-1%
C=CCn1c(N)nc2ccccc21	2%	2%	-7%	-22%	-1%	1%
CSc1ccc(/C=C/C(=O)c2ccc(NC(=O)Cc3ccccc3)cc2)cc1	12µM*	0%	5%	-10%	-4%	4%
CC(=O)c1cccc(NC(=O)N2CCC(CN3CCCCC3)CC2)c1	-4%	.	.	.	.	.
Cc1ccc(/C(O)=C/c2nc3ccccc3oc2=O)cc1	3µM*	-3%	2%	.	-6%	-1%
COc1ccc(-c2cc(-c3cc(C)ccc3O)[nH]n2)cc1	12µM*	-23%	?	.	?	-36%
Cc1cc(C)n(-c2nc(C)c(C)c(=O)n2CC(=O)Nc2cccc([N+](=O)[O-])c2)n1	-11%	.	.	.	.	.
CC1Cc2nc(SCC(=O)N3CCN(c4ccccc4)CC3)n(CCc3ccccc3)c(=O)c2S1 (centres undefined)	0%	-4%	15µM*	-23%	-34%	0%
O=C(Oc1c(CN2CCOCC2)cc(Cl)c2cccnc12)c1cccs1	-9%	-41%	?	-61%	-17%	-41%
Cc1cccc(C)c1NC(=O)c1oc2ccc3c(c2c1C)C(=O)CC(C)(C)O3	-13%	.	.	.	.	.
Clc1ccc(-c2noc(COc3ccccc3)n2)cc1	13µM*	11%	?	-15%	13%	23%
COc1cccc(C(=O)Nc2cccc(OC(C)=O)c2)c1	?	?	?	11µM*	6%	?
Cc1ccccc1NC(=O)CSc1nccn1C	3%	.	.	-11%	.	.
O=C(N=Nc1c(O)[nH]c2ccccc12)c1cccc(S(=O)(=O)Nc2ccccc2Cl)c1	21µM*	1%	13%	1%	-3%	-2%
Oc1ccc(CNc2ccc(C(F)(F)F)cc2Cl)c2cccnc12	2%	-3%	.	.	.	-4%
CCOC(=O)c1sc(=NC(=O)c2ccc(OC)c(OC)c2)n(C)c1C	-19%	12%	?	-5%	11%	11%
Nc1nnc(SCc2cn3cc(Cl)ccc3n2)s1	?	?	?	?	?	4µM*
CCc1ccc(-c2nc(SCC(=O)N(CCOC)c3c(N)n(Cc4ccccc4)c(=O)[nH]c3=O)n[nH]2)cc1	2.7µM*	0%	14%	.	10%	13%
c1ccc2c(c1)CCN(c1nc3ccccc3n3cnnc13)C2	?	-1%	?	12%	0%	7%
Cc1cccc(OCCSc2nc3ccccc3n2CC(=O)N2CCOCC2)c1	-1%	.	.	.	.	.
Cc1ccc(NC(=O)c2ccccc2F)nc1	4.8µM*	1.1µM*	?	7.9µM*	1.8µM*	0.71µM*
O=C(Nc1ccc(O)c(-c2nc3ccccc3s2)c1)C1=COCCO1	-16%	0%	7%	-17%	0%	-1%
